This is an account of results in PubChem BioAssay AID1531 (NMMLSC, 2009).

Molecules are shown by their SMILES. The whole screen tested about 290,000 compounds, of which about 3,300 (1.1%) were called active. Only a selection was taken, and actives are over-represented in it overall. A number with no mark means an inactive call. No stated cut-off is given here; in the data, active means binding response below about 67% or above about 130%; inconclusive means no clear call, values can overlap the other calls; inactive means in between.

The test has as its target Mitogen-activated protein kinase kinase kinase 2 (Homo sapiens) (UniProt Q9Y2U5). The test is described as follows: wildtype MEKK2 PB1-MEK5 interaction, increase or decrease – biochemical, multiplex bead flow cytometry, Alexa488-MEK5, primary screen (AID 1531). The conditions noted are these: Alexa488-MEK5 binding to MEKK2 WT, at 10 µM, actives lie on both sides.
Consider `Cc1ccc(-c2csc(NCCc3nc4cc(Cl)c(Cl)cc4n3CCOCCO)n2)cc1`, for which the binding response (% of control) is 105%.
With `CCOc1ccc(N(CC(=O)NCCc2ccc(F)cc2)S(=O)(=O)c2ccccc2)cc1`, the binding response (% of control) was 96%.
Turning to `COC(=O)c1ccccc1NC(=O)C1CCN(C(=O)N2CCOc3ccccc32)CC1`, the binding response (% of control) was 103%.
In the case of `COc1ccc(-c2noc(C(C)NS(=O)(=O)c3ccc(NC(C)=O)cc3)n2)cc1` (stereo unspecified) it was 95%; in that of `O=C(c1ccc(Cl)cc1)n1cnc2ccccc21`, 106%.
In the case of `CN(C)CCCNC(=S)N1CCN(c2nc(-c3ccccc3)cs2)CC1` it was 149% (active); in that of `CN(CC1CCCO1)S(=O)(=O)c1ccc(C(=O)Nc2ccc(F)cc2)cc1` (stereo unspecified), 98%; in that of `COc1cccc(OCC(=O)Nc2ccccc2C(N)=O)c1`, 115%.
In the case of `Cc1cc(C)c2nc(N(CCN(C)C)C(=O)/C=C/c3cccs3)sc2c1` it was 165% (active); in that of `CC(Sc1nnc(-c2ccccc2F)n1C1CC1)C(N)=O` (stereo unspecified), 104%; in that of `Cc1ccc(C)c(NS(=O)(=O)c2c(C)[nH]c(C)c2C(=O)N2CCCCC2)c1`, 103%.
Regarding `CCCC/S(C)=N/S(=O)(=O)c1ccc(C)cc1` (stereo unspecified), the binding response (% of control) was 102%.
In the case of `Cc1cccc(-c2nc3ccc(C(=O)NCCN4CCN(C)CC4)cc3nc2-c2cccc(C)c2)c1` it was 156% (active); in that of `Cc1ccc(-c2nn(-c3ccccc3)cc2CN(Cc2ccccc2)C(=O)CCC(=O)O)o1`, 97%; in that of `COc1ccc(CNC(=O)C(C)NCc2ccccc2Cl)cc1` (stereo unspecified), 103%.
In the case of `COc1ccc(S(=O)(=O)NC(C)C(=O)NCc2ccncc2)cc1Cl` (stereo unspecified) it was 98%.
In the case of `CN1CCN(c2ccccc2NC(=O)COc2ccc(C3CCCCC3)cc2)CC1` it was 145% (active).
`O=C(Nc1ccc(C(=O)N2CCCCC2)cc1)c1cccc([N+](=O)[O-])c1`: the binding response (% of control) was 100%.
On to `COc1ccc(Nc2ncc(F)c(N3CCOCC3)n2)cc1`, for which the binding response (% of control) was 78%.
The value for `O=C(Nc1ccc(C(=O)N2CCOCC2)cc1)Nc1cccc(C(F)(F)F)c1` was 102%; that for `C=CCOc1cccc(C2C(C(=O)c3ccc(C)o3)=C(O)C(=O)N2CCCn2ccnc2)c1` (stereo unspecified) was 98%.
The value for `Cc1c(C)c2ccc(OCC(=O)N3CCN(c4cccc(Cl)c4)CC3)cc2oc1=O` was 92%; that for `CCN(CC)CCCNC(=O)c1ccc2c(=O)n(Cc3ccc4c(c3)OCO4)c(=S)[nH]c2c1` was 144% (active); that for `CCOc1ccc(N=C2SC(C(=O)O)CC(=O)N2C)cc1` (stereo unspecified) was 92%.
Turning to `Cc1nn(CC(=O)NCCc2ccccc2)c(=O)c2cc3occc3n12`, the binding response (% of control) is 111%.
The value for `CCN(C(=O)COc1ccc(C(=O)c2ccccc2)cc1)c1ccccc1` was 101%.
The value for `CC1(C)Cc2c(sc(NC(=O)C(=O)N3CCOCC3)c2C#N)CO1` was 95%; that for `Nc1nc(Nc2ccccc2)nc(NCCO)c1[N+](=O)[O-]` was 98%.
In the case of `C=CCOC(=O)C1=C[C@H](c2ccc(Br)cc2)C[C@H](OCCCCO)O1` it was 95%; in that of `CCOc1ccccc1NC(=O)NC1CCCCCCC1`, 98%.
`O=C(NCc1ccccc1)c1onc(CSc2ccncc2)c1C(=O)NCc1ccccc1`: the binding response (% of control) was 104%.
In the case of `CN(C)Cc1c(O)ccc2c(=O)c(-c3ccccc3Cl)coc12` it was 112%; in that of `C=CCOc1ccccc1NC(=O)CN1C(=O)CNC1=O`, 106%; in that of `CCOC(=O)c1cc2occc2n1CC(=O)N1CCN(C(=O)c2ccco2)CC1`, -8% [inhibitor] (active).
As for `CCOc1ccccc1N1CCN(C(=S)Nc2ccc(S(N)(=O)=O)cc2)CC1`, the binding response (% of control) was 102%.
The value for `COCCN1C=C2C(=O)C(C)(OC(=O)C3CCCC3)C(=O)C=C2C=C1c1ccsc1` (stereo unspecified) was 164% (active); that for `OC(COc1ccc(F)cc1Cl)CN1CCc2ccccc2C1` (stereo unspecified) was 105%.
In the case of `COc1ccccc1CCNS(=O)(=O)c1cc2c3c(c1)C(C)C(=O)N3CCC2` (stereo unspecified), the binding response (% of control) was 85%.
Regarding `Cc1ccc(NS(=O)(=O)c2cc3c(cc2C)NC(=O)CO3)cc1`, the binding response (% of control) was 98%.
As for `CC(C(=O)N1CCN(c2ccccc2F)CC1)c1ccc([N+](=O)[O-])cc1` (stereo unspecified), the binding response (% of control) was 111%.
The value for `Clc1ccccc1-c1cc(COc2ccc3ccccc3c2)no1` was -1% (active); that for `C#CCOCCOCCOCCNc1nc(N2CCN(C(=O)C([C@@H](C)CC)n3cc(C(N)COC(=O)C(F)(F)F)nn3)CC2)nc(N2CCN(C(=O)[C@H](Cc3ccc(O)cc3)n3cc(C(N)[C@H](C)CC)nn3)CC2)n1` (stereo partly specified) was 120%.
In the case of `CCCCOC(=O)c1ccc(N2C(=O)CC(N3CCN(C/C=C/c4ccccc4)CC3)C2=O)cc1` (stereo unspecified) it was 176% (active).
The value for `CS(=O)(=O)N1CCN(C(=O)CSc2ccccc2)CC1` was 101%; that for `CC1CN(C(=O)CCC(=O)NC2CCN(Cc3ccccc3)CC2)c2ccccc2O1` (stereo unspecified) was 107%.
In the case of `Cc1cccc(NC(=O)c2cccc(C(F)(F)F)c2)c1`, the binding response (% of control) was 91%.
